TrxR1 substrate – is turned over as a substrate by rat TrxR1; purified TrxR1 substrate turnover, NADPH consumption readout; O89049; AID 588456; 0.01% of 390,000 active; Potency, µM (top dose mostly 114 µM), for the others: at the top dose activity change, negative = substrate turnover; further: on the % scale 0 is the no-effect control and ±100 the full control effect; nearly all actives have a fitted effect of over 50% in size
Target sequence (O89049 whole entry, looked up): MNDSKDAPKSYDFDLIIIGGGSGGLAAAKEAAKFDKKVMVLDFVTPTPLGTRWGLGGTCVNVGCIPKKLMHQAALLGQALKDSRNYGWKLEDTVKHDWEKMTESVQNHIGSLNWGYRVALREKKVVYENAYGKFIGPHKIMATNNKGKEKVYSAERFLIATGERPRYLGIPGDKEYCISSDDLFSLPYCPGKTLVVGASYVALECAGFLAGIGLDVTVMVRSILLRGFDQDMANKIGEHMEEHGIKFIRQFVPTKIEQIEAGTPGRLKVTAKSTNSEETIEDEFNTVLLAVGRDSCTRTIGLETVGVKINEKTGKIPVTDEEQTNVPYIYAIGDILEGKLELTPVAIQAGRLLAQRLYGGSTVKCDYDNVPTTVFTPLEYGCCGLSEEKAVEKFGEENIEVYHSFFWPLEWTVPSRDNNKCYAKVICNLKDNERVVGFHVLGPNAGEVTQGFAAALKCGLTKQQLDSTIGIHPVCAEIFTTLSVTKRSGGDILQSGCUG
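Rat TrxR1, dispensed at 90 nM, was prereduced with 400 uM NADPH (final) for 5 min at ~22 deg C, then incubated with compound 15 min before 400 uM selenite. A first-read NADPH fluorescence drop versus no-compound background flagged substrates.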
Nrf2 ARE act – Nrf2 pathway activation; AREc32 ARE-luciferase reporter (MCF7-derived line), luminescence, 24 h; Potency, µM (titrated, usually from 46.1 µM), without a hit: at the highest dose activation, most hits filed as activators; 0.31% of 410,000 active; AID 624171; further: % of control where 0% means no effect; nearly all actives have a fitted effect of over 65% in size
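ARE activation measured as luciferase luminescence (Steady-Glo, 30 min RT) in AREc32_Fluc cells after 24 hr compound exposure at 37 deg C, 5% CO2; cells seeded overnight at 1000/well in OPTI-MEM, 5% FBS.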
Nrf2 inh – inhibitors of Nrf2 signaling; A549 ARE-Fluc reporter, luciferase luminescence, 18-24 h; Potency, µM (highest dose often 46 µM), for inactives: top-dose activity change, negative = inhibition, hits mostly inhibitors; 2.1% of 360,000 active; further: on the % scale 0 is the no-effect control and ±100 the full control effect; nearly all actives have a fitted effect of over 60% in size
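A549 ARE_Fluc cells, 5000/well, 5% FBS OPTI-MEM; compounds in dose-response, 18-24 h at 37 °C/5% CO2; CellTiter-Fluor viability read (Ex 405/Em 525), then BugLite luciferase luminescence = Nrf2 activity.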
A549 viability – counter-screen for Nrf2 inhibitors: cytotoxicity in A549 cells; 0.16% of 390,000 active; Potency, µM (titrated, usually from 46 µM), inactives show top-dose activity change, negative = cytotoxicity, usual class: inhibitors; A549 ARE-Fluc cells, CellTiter-Fluor viability, 18-24 h; further: on the % scale 0 is the no-effect control and ±100 the full control effect
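A549 ARE-Fluc cells in 5% FBS OPTI-MEM, 5000 cells/well, rested 2 h then exposed to compounds in concentration-response for 18-24 h at 37 °C. Viability by CellTiter-Fluor fluorescence (Ex 405/Em 525) after 30 min; luciferase luminescence (BugLite, 15 min, RT) read afterwards.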
GALK inh – blocks human galactokinase activity; P51570; Purified GALK, Kinase-Glo residual ATP luminescence; Potency, µM (doses to about 57.5 µM), without a hit: at the highest dose activity change, negative = inhibition, actives largely listed as inhibitors; 0.007% of 270,000 active; further: on the % scale 0 is the no-effect control and ±100 the full control effect
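Compounds were pin-transferred into ATP buffer (35 uM final), then GALK plus galactose (5 nM, 100 uM final) was added. After 1 h at room temperature, Kinase-Glo Plus was added and luminescence read after 10 min.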
rTrxR1 inhibitor – rat TrxR1 inhibition; O89049; recombinant rTrxR1, NADPH fluorescence consumption, selenite substrate; Potency, µM (highest dose often 114 µM), for the others: top-dose activity change, negative = inhibition, usual class: inhibitors; 1% of 390,000 active; AID 588453; further: on the % scale 0 is the no-effect control and ±100 the full control effect; nearly all actives have a fitted effect of over 65% in size
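Rat TrxR1 (90 nM in the dispensed reagent) was pre-reduced with 400 uM NADPH for 5 min at room temperature, then incubated with compound for 15 min. After 400 uM selenite was added, NADPH fluorescence (Ex 340/Em 450 nm) was followed for 8 min.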
Active calls of the source: *; [ ] = remark or other dose. Shown are actives, neighbours in structure and some others; about 3% of the full set was active somewhere. The call rests on the fitted dose curve; in most records, active means well fitted curve in the direction sought with a large enough effect; inconclusive means small, poorly fitted or top-dose-only effect, or another doubt; inactive means no such curve, though single readings can be large; an effect the other way counts as inactive or inconclusive. Potency means the concentration at half of the fitted maximal effect.

What do the screens show for `CCn1ccc2cc(S(=O)(=O)N3CCCN(C(=O)Nc4cccc(SC)c4)CC3)ccc21`?
TrxR1 substrate: 1%[57.1 µM]; Nrf2 ARE act: 1%; A549 viability: -3%; rTrxR1 inhibitor: 13%[57.1 µM]

Results for CC1CCN(c2ncnc3c2cnn3Cc2ccc(Cl)cc2)CC1 ?
TrxR1 substrate: 5%; Nrf2 ARE act: 2%; Nrf2 inh: inconclusive; A549 viability: -7%; GALK inh: 1%; rTrxR1 inhibitor: 20%

Results for COC(=O)c1cc2sc(C)cc2n1Cc1ccc(F)cc1Cl ?
TrxR1 substrate: 2%; Nrf2 ARE act: 0%; Nrf2 inh: 6%; A549 viability: 9%; rTrxR1 inhibitor: 21%

Results for CC(/C=N/n1cnnc1)=C\c1ccco1 ?
TrxR1 substrate: -8%; Nrf2 ARE act: 11µM*; Nrf2 inh: 12%; A549 viability: -1%; GALK inh: -4%; rTrxR1 inhibitor: inconclusive

How did Cc1cccc(Oc2cc(NC(=O)c3ccccc3)cc([N+](=O)[O-])c2)c1 do in these assays?
TrxR1 substrate: -10%; Nrf2 ARE act: 0%; Nrf2 inh: 13µM*; A549 viability: inconclusive; GALK inh: 0%; rTrxR1 inhibitor: 1%[57.1 µM]

How did CCOC(=O)c1cc(OC(=O)c2ccccc2C)n(-c2ccccc2)n1 do in these assays?
TrxR1 substrate: 5%; Nrf2 ARE act: -1%; Nrf2 inh: 2%; A549 viability: -6%; rTrxR1 inhibitor: 20%

What do the screens show for `COc1ccc(-c2nnc(NC(=O)c3ccc(S(=O)(=O)N4COCC4(C)C)cc3)o2)cc1`?
TrxR1 substrate: -6%; Nrf2 ARE act: 0%; Nrf2 inh: 18µM*; A549 viability: -21%; GALK inh: -1%; rTrxR1 inhibitor: -8%

What do the screens show for `COc1ccc(Cn2nnnc2C(C(C)C)N2CCc3ccccc32)cc1` (configuration not stated)?
TrxR1 substrate: 3%; Nrf2 ARE act: -1%; Nrf2 inh: 16µM*; A549 viability: -9%; GALK inh: 2%; rTrxR1 inhibitor: 23%

Results for CC1=C(C(=O)OC2CCCCCCC2)C(c2cc3c(cc2Br)OCO3)CC(=O)N1 (configuration not stated) ?
TrxR1 substrate: 6%; Nrf2 ARE act: 0%; Nrf2 inh: 21µM*; A549 viability: inconclusive; GALK inh: 0%; rTrxR1 inhibitor: 14%

What do the screens show for `CC(=O)O[C@]1(C(C)=O)CC[C@H]2[C@@H]3C[C@H](C)C4=CC(=O)CC[C@]4(C)[C@H]3CC[C@@]21C`?
TrxR1 substrate: 0%; Nrf2 ARE act: 1%; Nrf2 inh: 0.26µM*; A549 viability: -14%; GALK inh: 4%; rTrxR1 inhibitor: 9%

Results for CCOC(=O)c1[nH]c2c(c1-c1ccccc1)C(=O)CC(c1ccc(OC)c(OC)c1)C2 (configuration not stated) ?
TrxR1 substrate: -5%; Nrf2 ARE act: 1%; Nrf2 inh: 21µM*; A549 viability: 0%; rTrxR1 inhibitor: 26%

What do the screens show for `COc1ccc(C(=O)Nc2ccc(OC)c([N+](=O)[O-])c2)cc1Br`?
TrxR1 substrate: 4%; Nrf2 ARE act: 0%; Nrf2 inh: 21µM*; A549 viability: -26%; GALK inh: -1%; rTrxR1 inhibitor: 20%

How did N#C/C(=C\c1cc(Br)c(O)c(Br)c1)c1nc2ccccc2c(=O)[nH]1 do in these assays?
TrxR1 substrate: 2%; Nrf2 ARE act: 14%; Nrf2 inh: 7%; A549 viability: 3%; rTrxR1 inhibitor: -6%

Results for COc1ccc(OC)c(CCNC(=O)c2cnn(-c3ccc(C)cc3C)c2C2CCN(C(=O)OC(C)(C)C)CC2)c1 ?
TrxR1 substrate: -5%; Nrf2 ARE act: 0%; Nrf2 inh: 18µM*; A549 viability: -29%; rTrxR1 inhibitor: 21%
